# According to PubChem BioAssay (NCI):
# About 79,000 compounds went through this panel and 15% of them were active in at least one assay; those are over-represented in the sample as a whole. A number with no mark means an inactive call. Active and inactive are the calls of the source. Rule as the data show it: active = growth inhibition above about 70%; inactive = the rest.
# What was measured:
# [1] = NCI Yeast Anticancer Drug Screen. Data for the rad52 strain (AID 147);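 also: 0% = growth of vehicle-treated control cultures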; details: S. cerevisiae rad52 mutant growth inhibition, stronger effect = higher value
# Summary of the method: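 Compounds are applied to a genetically defined yeast strain lacking normal DNA damage repair, and inhibition of growth is expressed relative to cultures given vehicle only.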
# [2] = NCI Yeast Anticancer Drug Screen. Data for the wt1 strain (AID 149);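 also: 0% = growth of vehicle-treated wt1 cultures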; details: S. cerevisiae wt1 strain (SPY 50644) growth inhibition, stronger effect = higher value
# Summary of the method: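 Vehicle-normalised growth inhibition; strain wt1; compound exposure.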
# [3] = NCI Yeast Anticancer Drug Screen. Data for the mgt1 strain (AID 153); details: S. cerevisiae mgt1 mutant growth inhibition, stronger effect = higher value
# Summary of the method: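 Strain: mgt1 yeast, one of a set carrying defined DNA damage repair or cell cycle control alterations. Compound-treated growth compared with vehicle.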
# [4] = NCI Yeast Anticancer Drug Screen. Data for the rad50 strain (AID 155);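 also: 0% = growth of vehicle-only cultures of the same strain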; details: S. cerevisiae rad50 strain growth inhibition, stronger effect = higher value
# Summary of the method: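 A DNA repair-deficient yeast mutant serves as the test organism; compound-induced growth inhibition is calculated against vehicle-treated cells.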
# [5] = NCI Yeast Anticancer Drug Screen. Data for the mec2-1 strain (AID 157); details: S. cerevisiae mec2-1 strain, stronger effect = higher value
# Summary of the method: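 Strain: mec2-1 (DNA repair/cell cycle alteration). Compound exposure, then growth measured; inhibition expressed relative to vehicle.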
# [6] = NCI Yeast Anticancer Drug Screen. Data for the rad14 strain (AID 159);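 also: 0% = growth of vehicle-treated control cultures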; details: S. cerevisiae rad14 strain growth inhibition, stronger effect = higher value
# Summary of the method: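 Vehicle-treated cultures served as the baseline for growth inhibition of a DNA repair-mutant yeast strain exposed to each compound.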
# [7] = NCI Yeast Anticancer Drug Screen. Data for the sgs1 mgt1 strain (AID 161);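 also: 0% = growth of cultures given vehicle only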; details: S. cerevisiae sgs1 mgt1 strain, stronger effect = higher value
# Summary of the method: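 Read-out: growth inhibition vs vehicle controls. Cells: mutant yeast strain deficient in DNA damage repair.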
# [8] = NCI Yeast Anticancer Drug Screen. Data for the CLN2oe strain (AID 163);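 also: 0% = growth of vehicle-only control cultures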; details: S. cerevisiae CLN2oe strain, stronger effect = higher value
# Summary of the method: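 Growth of a genetically modified yeast strain is measured after compound exposure and compared with cultures given vehicle alone.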
# [9] = NCI Yeast Anticancer Drug Screen. Data for the cln2 rad14 strain (AID 165);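 also: 0% = growth equal to vehicle treated cultures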; details: S. cerevisiae cln2 rad14 strain, stronger effect = higher value
# Summary of the method: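 Compounds are applied to the cln2 rad14 yeast strain, and growth is then compared with that of vehicle-treated cultures to give inhibition.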
# [10] = NCI Yeast Anticancer Drug Screen. Data for the bub3 strain (AID 167); details: S. cerevisiae bub3 mutant strain, stronger effect = higher value
# Summary of the method: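 Inhibition values come from growth of compound-treated mutant yeast normalised to vehicle-treated controls.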
# [11] = NCI Yeast Anticancer Drug Screen. Data for the wt2 strain (AID 169);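 also: 0% = growth of vehicle-treated yeast cultures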; details: S. cerevisiae wt2 strain growth inhibition, stronger effect = higher value
# Summary of the method: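 This strain belongs to a panel of yeast strains with defined genetic alterations in DNA damage repair or cell cycle control. Compounds are applied, and growth inhibition is measured against vehicle-treated cultures.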
# [12] = NCI Yeast Anticancer Drug Screen. Data for the mlh1 strain (AID 171);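 also: 0% = growth of vehicle-treated control cultures of the same strain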; details: S. cerevisiae mlh1 strain growth inhibition, stronger effect = higher value
# Summary of the method: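 Growth of the mutant yeast strain after compound exposure, expressed as inhibition relative to vehicle-only controls.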
# [13] = NCI Yeast Anticancer Drug Screen. Data for the sgs1 strain (AID 173);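 also: 0% = growth of vehicle-only control cultures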; details: S. cerevisiae sgs1 mutant, stronger effect = higher value
# Summary of the method: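 Growth of a yeast strain bearing a defined genetic alteration is measured after compound treatment. Inhibition is expressed relative to vehicle-only controls.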
# [14] = NCI Yeast Anticancer Drug Screen. Data for the mlh1 rad18 strain (AID 175); details: S. cerevisiae mlh1 rad18 strain growth inhibition, stronger effect = higher value
# Summary of the method: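 Read-out is yeast growth inhibition, calculated against vehicle-only controls. The compound was applied to a strain engineered with DNA damage repair alterations.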
# [15] = NCI Yeast Anticancer Drug Screen. Data for the rad18 strain (AID 177); details: S. cerevisiae rad18 mutant growth inhibition, stronger effect = higher value
# Summary of the method: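 Growth of the mutant yeast strain after compound exposure, normalised to vehicle-only cultures.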
# [16] = at 5.0 µM (retest, dose inferred, filed as 0.5)
# [17] = at 50.0 µM (retest, dose inferred, filed as 5.0)
smiles,measurement,setting,value
CNC(=S)N/N=C(/C)CCC/C(C)=N/NC(=S)NC,growth inhibition,[1]; at 1.2 µM,28%
same,growth inhibition,[1]; at 3.7 µM,54%
same,growth inhibition,[1]; at 11.0 µM,64%
same,growth inhibition,[1]; at 33.0 µM,64%
same,growth inhibition,[1]; at 100.0 µM,68%
same,growth inhibition,[2]; at 1.2 µM,1%
same,growth inhibition,[2]; at 3.7 µM,35%
same,growth inhibition,[2]; at 11.0 µM,48%
same,growth inhibition,[2]; at 33.0 µM,45%
same,growth inhibition,[2]; at 100.0 µM,44%
same,growth inhibition,[3]; at 1.2 µM,3%
same,growth inhibition,[3]; at 3.7 µM,12%
same,growth inhibition,[3]; at 11.0 µM,22%
same,growth inhibition,[3]; at 33.0 µM,22%
same,growth inhibition,[3]; at 100.0 µM,32%
same,growth inhibition,[4]; at 1.2 µM,36%
same,growth inhibition,[4]; at 3.7 µM,67%
same,growth inhibition,[4]; [16],40%
same,growth inhibition,[4]; at 11.0 µM,87% (active)
same,growth inhibition,[4]; at 33.0 µM,89% (active)
same,growth inhibition,[4]; [17],37%
same,growth inhibition,[4]; at 50.0 µM,66.8%
same,growth inhibition,[4]; at 100.0 µM,92% (active)
same,growth inhibition,[5]; at 1.2 µM,27%
same,growth inhibition,[5]; at 3.7 µM,42%
same,growth inhibition,[5]; [16],66%
same,growth inhibition,[5]; at 11.0 µM,53%
same,growth inhibition,[5]; at 33.0 µM,48%
same,growth inhibition,[5]; [17],55%
same,growth inhibition,[5]; at 50.0 µM,43.4%
same,growth inhibition,[5]; at 100.0 µM,35%
same,growth inhibition,[6]; at 1.2 µM,30%
same,growth inhibition,[6]; at 3.7 µM,44%
same,growth inhibition,[6]; at 11.0 µM,61%
same,growth inhibition,[6]; at 33.0 µM,61%
same,growth inhibition,[6]; at 100.0 µM,52%
same,growth inhibition,[7]; [16],48%
same,growth inhibition,[7]; [17],53%
same,growth inhibition,[7]; at 50.0 µM,66.5%
same,growth inhibition,[8]; at 1.2 µM,80% (active)
same,growth inhibition,[8]; at 3.7 µM,97% (active)
same,growth inhibition,[8]; at 11.0 µM,98% (active)
same,growth inhibition,[8]; at 33.0 µM,98% (active)
same,growth inhibition,[8]; at 100.0 µM,97% (active)
same,growth inhibition,[9]; [16],21%
same,growth inhibition,[9]; [17],-2%
same,growth inhibition,[9]; at 50.0 µM,27.2%
same,growth inhibition,[10]; at 1.2 µM,43%
same,growth inhibition,[10]; at 3.7 µM,62%
same,growth inhibition,[10]; [16],70% (active)
same,growth inhibition,[10]; at 11.0 µM,65%
same,growth inhibition,[10]; at 33.0 µM,73% (active)
same,growth inhibition,[10]; [17],69%
same,growth inhibition,[10]; at 50.0 µM,54.4%
same,growth inhibition,[10]; at 100.0 µM,74% (active)
same,growth inhibition,[11]; at 1.2 µM,16%
same,growth inhibition,[11]; at 3.7 µM,58%
same,growth inhibition,[11]; at 11.0 µM,78% (active)
same,growth inhibition,[11]; at 33.0 µM,72% (active)
same,growth inhibition,[11]; at 100.0 µM,67%
same,growth inhibition,[12]; at 1.2 µM,-2%
same,growth inhibition,[12]; at 3.7 µM,34%
same,growth inhibition,[12]; at 11.0 µM,52%
same,growth inhibition,[12]; at 33.0 µM,37%
same,growth inhibition,[12]; at 100.0 µM,40%
same,growth inhibition,[13]; at 1.2 µM,14%
same,growth inhibition,[13]; at 3.7 µM,24%
same,growth inhibition,[13]; at 11.0 µM,65%
same,growth inhibition,[13]; at 33.0 µM,63%
same,growth inhibition,[13]; at 100.0 µM,62%
same,growth inhibition,[14]; [16],55%
same,growth inhibition,[14]; [17],63%
same,growth inhibition,[14]; at 50.0 µM,62.4%
same,growth inhibition,[15]; at 1.2 µM,1%
same,growth inhibition,[15]; at 3.7 µM,21%
same,growth inhibition,[15]; at 11.0 µM,19%
same,growth inhibition,[15]; at 33.0 µM,24%
same,growth inhibition,[15]; at 100.0 µM,37%
